# Source: PubChem BioAssay (EPA / NIEHS)
# Calls of active or inactive are those of the source. How the source made its calls: active means hit-call score of the fitted dose curve at least 0.9, where 1 is the maximum; inactive means score below 0.9.
# Legend:
# Conditions in all cases: mRNA level, 48 h; actives raise or lower the signal
# [1] = read-out: cysteine-aspartic acid protease (CASP8), CASP8 (gene 841); assay: LTEA_HepaRG_CASP8: Life Technologies and Expression Analysis (LTEA) Assay for cysteine-aspartic acid protease (CASP8) using HepaRG (AID 2283480)
# Outline: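 qRT-PCR readout of CASP8 mRNA, normalized to three housekeeping genes, after 48 h chemical exposure of HepaRG cells; 8-point half-log series, top 100 uM, 0.5% DMSO vehicle. Bidirectional curve fitting against DMSO baseline.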
# [2] = read-out: Cytochrome P450 (CYP2B6), CYP2B6 (gene 1555); assay: LTEA_HepaRG_CYP2B6: Life Technologies and Expression Analysis (LTEA) Assay for Cytochrome P450 (CYP2B6) using HepaRG (AID 2283481)
# Outline: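 Read-out is CYP2B6 mRNA by TaqMan qRT-PCR, normalized to three housekeeping genes and fitted bidirectionally against 0.5% DMSO baseline. Human HepaRG cells received test chemicals for 48 h, top concentration 100 uM, half-log dilutions.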
# [3] = read-out: Cytochrome P450 2C19 (Homo sapiens) (UniProt P33261); assay: LTEA_HepaRG_CYP2C19: Life Technologies and Expression Analysis (LTEA) Assay for CYP2C19 using HepaRG (AID 2283482)
# Outline: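 HepaRG, 48 h chemical exposure, 8-pt half-log series from 100 uM in 0.5% DMSO, duplicates. Readout: CYP2C19 mRNA by TaqMan qRT-PCR, housekeeping-normalized. Bidirectional fit vs DMSO baseline; phenobarbital 1mM as induction control.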
# CYP2C8 (gene 1558) = assay: LTEA_HepaRG_CYP2C8: Life Technologies and Expression Analysis (LTEA) Assay for CYP2C8 using HepaRG (AID 2283483)
# Outline: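 HepaRG (human liver line), 48 h chemical exposure, 8-pt half-log series from 100 uM, 0.5% DMSO vehicle. Readout: CYP2C8 transcript by qRT-PCR, housekeeping-normalized. Bidirectional fit vs DMSO baseline.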
# CYP2C9 (gene 1559) = assay: LTEA_HepaRG_CYP2C9: Life Technologies and Expression Analysis (LTEA) Assay for CYP2C9 using HepaRG (AID 2283484)
# Outline: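 HepaRG, 48 h dosing, 8-pt half-log series, top 100 uM, 0.5% DMSO vehicle. Read-out: CYP2C9 transcript by TaqMan qRT-PCR, housekeeping-normalized (ACTB/GAPDH/POLR2A). Gain or loss fitted vs DMSO baseline.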
# CYP2E1 (gene 1571) = assay: LTEA_HepaRG_CYP2E1: Life Technologies and Expression Analysis (LTEA) Assay for CYP2E1 using HepaRG (AID 2283485)
# Outline: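 CYP2E1 transcript measured by Fluidigm qRT-PCR against three housekeeping genes in human HepaRG cells treated 48 h (top 100 uM, half-log steps, 0.5% DMSO vehicle). Gain or loss fitted relative to DMSO baseline.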
# CYP4A11 (gene 1579) = assay: LTEA_HepaRG_CYP4A11: Life Technologies and Expression Analysis (LTEA) Assay for CYP4A11 using HepaRG (AID 2283486)
# Outline: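 CYP4A11 transcript levels were quantified by TaqMan qRT-PCR after HepaRG human liver cells were treated for 48 hours with test chemicals (top 100 uM, half-log dilutions, 0.5% DMSO). Gain or loss of signal was fitted relative to DMSO.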
# [4] = read-out: Cytochrome P450 3A4 (Homo sapiens) (UniProt P08684); assay: LTEA_HepaRG_CYP3A4: Life Technologies and Expression Analysis (LTEA) Assay for CYP3A4 using HepaRG (AID 2283487)
# Outline: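 Differentiated HepaRG cells in serum-free induction medium exposed in duplicate for 48 h to 8 half-log concentrations up to 100 uM in 0.5% DMSO. CYP3A4 mRNA measured by qRT-PCR normalized to ACTB, GAPDH and POLR2A; bidirectional fit versus DMSO.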
# [5] = read-out: DNA damage-inducible transcript 3 (DDIT3), DDIT3 (gene 1649); assay: LTEA_HepaRG_DDIT3: Life Technologies and Expression Analysis (LTEA) Assay for DNA damage-inducible transcript 3 (DDIT3) using HepaRG (AID 2283488)
# Outline: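 DDIT3 transcript was quantified by qRT-PCR with ACTB/GAPDH/POLR2A normalization after 48 h chemical treatment of differentiated HepaRG cells in 0.5% DMSO. Dosing was eight-point, half-log, top 100 uM, duplicate wells. Curves fitted bidirectionally versus DMSO.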
# Chain of Cytochrome P450 2C19 (Homo sapiens) (P33261 whole entry, looked up): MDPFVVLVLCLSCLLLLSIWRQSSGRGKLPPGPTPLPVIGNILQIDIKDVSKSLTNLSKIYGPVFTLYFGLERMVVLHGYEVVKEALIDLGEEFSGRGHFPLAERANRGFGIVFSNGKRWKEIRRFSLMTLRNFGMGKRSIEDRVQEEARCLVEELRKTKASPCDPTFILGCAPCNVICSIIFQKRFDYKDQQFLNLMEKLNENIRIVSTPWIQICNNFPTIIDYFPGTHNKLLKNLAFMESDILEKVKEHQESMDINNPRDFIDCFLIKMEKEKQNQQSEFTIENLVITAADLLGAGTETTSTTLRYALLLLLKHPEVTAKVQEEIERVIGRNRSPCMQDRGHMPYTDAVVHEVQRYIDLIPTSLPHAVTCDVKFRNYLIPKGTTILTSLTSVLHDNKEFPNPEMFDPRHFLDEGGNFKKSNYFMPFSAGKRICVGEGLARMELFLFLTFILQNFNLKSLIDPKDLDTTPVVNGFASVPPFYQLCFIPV
# Chain of Cytochrome P450 3A4 (Homo sapiens) (P08684 whole entry, looked up): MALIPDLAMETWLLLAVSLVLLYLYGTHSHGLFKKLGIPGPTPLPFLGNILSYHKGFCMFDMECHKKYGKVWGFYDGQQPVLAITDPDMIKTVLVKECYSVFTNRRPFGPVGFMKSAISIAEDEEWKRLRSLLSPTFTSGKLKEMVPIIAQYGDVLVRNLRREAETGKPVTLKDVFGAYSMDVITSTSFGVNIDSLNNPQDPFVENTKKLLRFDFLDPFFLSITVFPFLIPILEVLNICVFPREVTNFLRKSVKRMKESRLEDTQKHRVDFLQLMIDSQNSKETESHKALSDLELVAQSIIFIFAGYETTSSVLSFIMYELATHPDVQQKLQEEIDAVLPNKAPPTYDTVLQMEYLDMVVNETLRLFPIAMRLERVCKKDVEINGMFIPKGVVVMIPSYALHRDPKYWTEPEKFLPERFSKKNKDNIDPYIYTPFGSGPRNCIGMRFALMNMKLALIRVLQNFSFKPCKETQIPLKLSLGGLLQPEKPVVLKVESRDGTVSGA
Compound,outcome [1],AC50 [2],AC50 [3],outcome (CYP2C8 (gene 1558)),outcome (CYP2C9 (gene 1559)),AC50 (CYP2E1 (gene 1571)),AC50 (CYP4A11 (gene 1579)),AC50 [4],outcome [5],outcome [2],outcome [3],outcome (CYP2E1 (gene 1571)),outcome (CYP4A11 (gene 1579)),outcome [4],AC50 (CYP2C9 (gene 1559)),AC50 (CYP2C8 (gene 1558)),AC50 [5],AC50 [1]
ClC1=C(Cl)C2(Cl)C3C(Cl)C=CC3C1(Cl)C2(Cl)Cl (stereo not drawn),inactive,0.67 µM (active),2.22 µM (active),inactive,inactive,7.54 µM (active),16.1 µM (active),0.927 µM (active),inactive,–,–,–,–,–,–,–,–,–
CCN(CC)CCO,inactive,–,–,inactive,inactive,–,–,–,inactive,inactive,inactive,inactive,inactive,inactive,–,–,–,–
O=C(Nc1ccccc1)c1ccccc1I,inactive,11.1 µM (active),–,inactive,–,32 µM (active),–,–,inactive,–,inactive,–,inactive,inactive,50 µM (active),–,–,–
CCCCCCCCCCCCCN1CC(C)OC(C)C1 (stereo not drawn),inactive,–,–,inactive,inactive,–,–,–,inactive,inactive,inactive,inactive,inactive,inactive,–,–,–,–
CC(C)(O)c1cnn2c(-c3ccc(F)c(-c4c(F)cccc4C#N)c3)cnc2n1,inactive,0.705 µM (active),0.365 µM (active),inactive,–,4.43 µM (active),1.51 µM (active),0.263 µM (active),inactive,–,–,–,–,–,0.291 µM (active),–,–,–
CO[C@@H]1[C@H](OC(=O)NC(=O)CCl)CC[C@]2(CO2)[C@H]1[C@@]1(C)O[C@@H]1CC=C(C)C,inactive,0.0683 µM (active),–,inactive,inactive,–,–,–,inactive,–,inactive,inactive,inactive,inactive,–,–,–,–
CCC[CH2][Sn]([Cl])([CH2]CCC)[CH2]CCC,inactive,2.53 µM (active),1.37 µM (active),–,–,0.505 µM (active),–,2.27 µM (active),–,–,–,–,inactive,–,2.23 µM (active),2.42 µM (active),2.28 µM (active),–
c1ccc2c(c1)-c1cccc3cccc-2c13,inactive,5.03 µM (active),9.15 µM (active),inactive,inactive,34.6 µM (active),–,18 µM (active),inactive,–,–,–,inactive,–,–,–,–,–
C=CCc1ccc2c(c1)OCO2,inactive,18.4 µM (active),–,inactive,inactive,–,–,–,inactive,–,inactive,inactive,inactive,inactive,–,–,–,–
[Cl-].[Cl-].[Hg+2],inactive,–,–,inactive,inactive,–,–,–,inactive,inactive,inactive,inactive,inactive,inactive,–,–,–,–
Brc1ccc(Oc2ccccc2)cc1,inactive,78.1 µM (active),–,inactive,inactive,–,–,–,inactive,–,inactive,inactive,inactive,inactive,–,–,–,–
O=P(OCCCl)(OCCCl)OCCCl,inactive,10.2 µM (active),–,inactive,inactive,25.7 µM (active),–,–,inactive,–,inactive,–,inactive,inactive,–,–,–,–
CC(O)CCO (stereo not drawn),inactive,–,–,inactive,inactive,–,–,–,inactive,inactive,inactive,inactive,inactive,inactive,–,–,–,–
CC(C)N(Cc1ccccc1)C(=O)C(C)(C)C,inactive,2.31 µM (active),11.1 µM (active),–,inactive,19.6 µM (active),–,3.44 µM (active),inactive,–,–,–,inactive,–,–,10.4 µM (active),–,–
CCCSC(=O)N(CCC)CCC,inactive,50 µM (active),–,inactive,inactive,–,–,–,inactive,–,inactive,inactive,inactive,inactive,–,–,–,–
[O-][Cl+]O,inactive,–,–,inactive,inactive,–,–,–,inactive,inactive,inactive,inactive,inactive,inactive,–,–,–,–
N#CC(Br)Br,inactive,–,–,inactive,inactive,–,–,–,inactive,inactive,inactive,inactive,inactive,inactive,–,–,–,–
CCN(CC)N=O,inactive,–,–,inactive,inactive,–,–,–,inactive,inactive,inactive,inactive,inactive,inactive,–,–,–,–
CS(=O)(=O)NC(=O)c1cc(Oc2ccc(C(F)(F)F)cc2Cl)ccc1[N+](=O)[O-],inactive,3.63 µM (active),1.52 µM (active),–,inactive,9.92 µM (active),2.84 µM (active),1.23 µM (active),inactive,–,–,–,–,–,–,1.76 µM (active),–,–
Cc1cccc(N)c1N,inactive,–,–,–,–,58.1 µM (active),86.1 µM (active),–,inactive,inactive,inactive,–,–,inactive,50 µM (active),50 µM (active),–,–
O=C(Oc1ccc(Br)cc1)N1CCN2CCC1CC2,inactive,6.42 µM (active),15.2 µM (active),inactive,inactive,63.8 µM (active),34.9 µM (active),33.3 µM (active),inactive,–,–,–,–,–,–,–,–,–
COc1cc(C=O)cc2c1[C@H](COC(N)=O)[C@]1(OC(C)=O)ON2C[C@H]2[C@@H]1N2C(C)=O,–,73.4 µM (active),0.804 µM (active),–,–,–,0.5 µM (active),–,–,–,–,inactive,–,inactive,24.2 µM (active),0.5 µM (active),15.8 µM (active),3.89 µM (active)
